Assay results as given in PubChem BioAssay (NCI).
The panel holds about 83,000 compounds, 20% with a hit somewhere; the sample as a whole holds those more often.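 Compound tested at a single concentration for 48 hours in 96-well plates; a percent growth value below 10 was scored as active.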 Calls of active or inactive are those of the source.

Columns and labels:
Test in all cases: NCI-60 one-dose screen, 48 h (100 = growth as untreated, 0 = no growth, -100 = all killed)
NCI-H23 lung = conditions: 10 µM unless noted
NCI-H226 lung = conditions: 10 µM unless noted
NCI-H322M lung = conditions: 10 µM unless noted
HOP-62 NSCLC = conditions: 10 µM unless noted
NCI-H460 lung = conditions: 10 µM unless noted
A549/ATCC NSCLC = conditions: 10 µM unless noted
786-0 renal = conditions: 10 µM unless noted
COLO 205 colon = conditions: 10 µM unless noted
DU-145 prostate = conditions: 10 µM unless noted
K-562 leukemia = conditions: 10 µM unless noted
MALME-3M melanoma = conditions: 10 µM unless noted
MDA-MB-231 breast = conditions: 10 µM unless noted
RXF 393 renal = conditions: 10 µM unless noted
SF-268 CNS = conditions: 10 µM unless noted
SF-295 CNS = conditions: 10 µM unless noted
SF-539 CNS = conditions: 10 µM unless noted
UACC-257 melanoma = conditions: 10 µM unless noted
M14 melanoma = conditions: 10 µM unless noted
HOP-92 NSCLC = conditions: 10 µM
NCI-H522 lung = conditions: 10 µM unless noted

Measured: growth

CC(C)(C)c1ccc(-c2nnc(-c3nc4ccccc4nc3Cl)o2)cc1
inactive: NCI-H23 lung 90.9% | NCI-H226 lung 86.5% | NCI-H322M lung 92.9% | HOP-62 NSCLC 11.1% | NCI-H460 lung 88.1% | A549/ATCC NSCLC 102% | 786-0 renal 105% | COLO 205 colon 104% | DU-145 prostate 86.2% | K-562 leukemia 65.9% | MALME-3M melanoma 101% | MDA-MB-231 breast 90.5% | RXF 393 renal 88.4% | SF-268 CNS 42% | SF-295 CNS 103% | SF-539 CNS 93.8% | UACC-257 melanoma 61.9% | M14 melanoma 93.1%

COc1cc(/C=C2\C(=O)Nc3ccccc32)ccc1OCc1ccc(F)cc1
inactive: NCI-H23 lung 99% | NCI-H226 lung 100% | NCI-H322M lung 103% | NCI-H460 lung 86.4% | HOP-92 NSCLC 99.8% | NCI-H522 lung 91.9% | A549/ATCC NSCLC 108% | 786-0 renal 107% | COLO 205 colon 111% | DU-145 prostate 106% | K-562 leukemia 104% | MALME-3M melanoma 99.8% | MDA-MB-231 breast 100% | SF-268 CNS 105% | SF-295 CNS 102% | SF-539 CNS 102% | UACC-257 melanoma 118%

CCN(CC)c1cn(-c2ccc(S(N)(=O)=O)cc2)nn1
inactive: NCI-H23 lung 109% | NCI-H226 lung 109% | NCI-H322M lung 110% | NCI-H460 lung 106% | HOP-92 NSCLC 99% | NCI-H522 lung 92.9% | 786-0 renal 106% | COLO 205 colon 109% | DU-145 prostate 105% | K-562 leukemia 91.6% | MALME-3M melanoma 103% | MDA-MB-231 breast 102% | RXF 393 renal 114% | SF-268 CNS 101% | SF-295 CNS 101% | SF-539 CNS 99.6% | UACC-257 melanoma 99.7%

O=S(=O)(NC1c2ccccc2C[C@H]1O)c1ccc(Cl)cc1Cl (some centres undefined)
inactive: NCI-H23 lung 92.3% | NCI-H226 lung 93.6% | NCI-H322M lung 94.6% | HOP-62 NSCLC 103% | NCI-H460 lung 101% | A549/ATCC NSCLC 93.5% | 786-0 renal 102% | COLO 205 colon 114% | DU-145 prostate 114% | K-562 leukemia 95.2% | MALME-3M melanoma 93.6% | MDA-MB-231 breast 99.5% | RXF 393 renal 107% | SF-268 CNS 96.7% | SF-295 CNS 108% | SF-539 CNS 101% | UACC-257 melanoma 102% | M14 melanoma 92.3%

CCOc1cccc(-c2nc3sccn3c2-c2ccnc(S(C)(=O)=O)n2)c1
inactive: NCI-H23 lung 99.1% | NCI-H226 lung 94% | NCI-H322M lung 93.1% | HOP-62 NSCLC 100% | NCI-H460 lung 76.8% | A549/ATCC NSCLC 102% | 786-0 renal 103% | COLO 205 colon 99.9% | K-562 leukemia 55.4% | MALME-3M melanoma 98.8% | MDA-MB-231 breast 101% | RXF 393 renal 98.3% | SF-268 CNS 99.7% | SF-295 CNS 104% | SF-539 CNS 94.4% | UACC-257 melanoma 91.1% | M14 melanoma 94.4%
active: DU-145 prostate 0.125%

Cc1nn(-c2ccccc2)c2ncnc(N/N=C/c3ccccc3)c12
inactive: NCI-H23 lung 97.3% | NCI-H226 lung 78.3% | NCI-H322M lung 95% | HOP-62 NSCLC 116% | NCI-H460 lung 95.6% | NCI-H522 lung 85.8% | 786-0 renal 84.6% | COLO 205 colon 104% | DU-145 prostate 91.2% | K-562 leukemia 78.5% | MDA-MB-231 breast 109% | RXF 393 renal 91.3% | SF-268 CNS 91.7% | SF-295 CNS 108% | SF-539 CNS 103% | UACC-257 melanoma 113% | M14 melanoma 103%

CN1CCN(c2ccc(/C=N/n3cnc4oc(-c5ccccc5)cc4c3=N)cc2)CC1
inactive: NCI-H23 lung 93.6% | NCI-H226 lung 87.5% | NCI-H322M lung 91.1% | NCI-H460 lung 99.6% | HOP-92 NSCLC 61.4% | NCI-H522 lung 84.4% | A549/ATCC NSCLC 75.1% | 786-0 renal 52.8% | COLO 205 colon 63.5% | DU-145 prostate 100% | MALME-3M melanoma 113% | MDA-MB-231 breast 65.3% | SF-268 CNS 92.5% | SF-295 CNS 99.6% | SF-539 CNS 84.9% | UACC-257 melanoma 96.7%
active: K-562 leukemia 6.36% | RXF 393 renal -5.53%

CCCn1cnc2c(c1=N)C(c1ccc(OC)cc1)c1sc3c(CC)cccc3c1O2 (centres undefined)
inactive: NCI-H23 lung 18.9% | NCI-H226 lung 57% | NCI-H322M lung 37.6% | HOP-62 NSCLC 38.8% | NCI-H460 lung 10.1% | 786-0 renal 32.3% | COLO 205 colon 13.9% | DU-145 prostate 16.7% | K-562 leukemia 13.1% | MALME-3M melanoma 53.5% | MDA-MB-231 breast 29.1% | SF-268 CNS 45.1% | UACC-257 melanoma 81.9%
active: NCI-H522 lung -14.3% | RXF 393 renal -13.3% | SF-295 CNS -18.1% | SF-539 CNS -22% | M14 melanoma 2.9%

N#Cc1c(NC(=O)c2cccc(C(F)(F)F)c2F)sc2c1CCC(=O)C2
active: NCI-H226 lung -23.9% | NCI-H460 lung 9.08% | HOP-92 NSCLC -66.1% | NCI-H522 lung 3.71% | COLO 205 colon -8.77% | K-562 leukemia 1.31% | MALME-3M melanoma -21.6% | MDA-MB-231 breast -48% | RXF 393 renal -67.1% | SF-295 CNS -19.4% | SF-539 CNS -41.8% | UACC-257 melanoma -36.3%
inactive: NCI-H23 lung 11% | NCI-H322M lung 35.1% | A549/ATCC NSCLC 12.3% | 786-0 renal 14.8% | DU-145 prostate 24.6% | SF-268 CNS 11.2%
